NTR1 ag: activates human neurotensin receptor 1; P30989; NTR1-U2OS beta-arrestin-GFP spot imaging, agonist mode; activation, % at 20 µM; 330,000 compounds, 0.17% hits; AID 493036;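 active means activation at or above 40% of the spot to cytoplasm intensity ratio, with at least 20 cells analyzed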;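 further: 0% = DMSO without peptide and 100% = 100 nM NTR1 peptide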
Target sequence (P30989 whole entry, looked up): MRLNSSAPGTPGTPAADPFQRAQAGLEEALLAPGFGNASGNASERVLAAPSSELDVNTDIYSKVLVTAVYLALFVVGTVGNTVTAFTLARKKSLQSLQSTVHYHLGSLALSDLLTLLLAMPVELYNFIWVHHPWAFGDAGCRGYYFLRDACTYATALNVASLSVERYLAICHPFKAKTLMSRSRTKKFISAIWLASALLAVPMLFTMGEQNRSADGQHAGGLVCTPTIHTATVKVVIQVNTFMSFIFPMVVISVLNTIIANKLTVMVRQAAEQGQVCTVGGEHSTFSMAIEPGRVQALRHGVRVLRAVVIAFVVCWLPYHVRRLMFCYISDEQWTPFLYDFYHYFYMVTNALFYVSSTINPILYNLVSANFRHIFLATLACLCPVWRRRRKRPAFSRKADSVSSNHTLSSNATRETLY
ALR H2O2 inh: human ALR oxidase inhibition via reduced H2O2. P55789. purified ALR, DTT oxidation, H2O2 HRP-luminol luminescence. inhibition, % (test concentration not listed). 290,000 compounds, 3.8% hits;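 active means mean replicate inhibition above about 79%, with every replicate also reaching it, limit read from the data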
UBC9 SUMO inh: SUMOylation inhibition | HTRF SUMOylation assay, SAE1/SAE2 + UBC9, in vitro | inhibition, % at 35 µM | 290,000 compounds, 0.36% hits | AID 2006; in the data active means inhibition above about 50%, passing the limit was not always enough
Target sequence (P63279 whole entry, looked up): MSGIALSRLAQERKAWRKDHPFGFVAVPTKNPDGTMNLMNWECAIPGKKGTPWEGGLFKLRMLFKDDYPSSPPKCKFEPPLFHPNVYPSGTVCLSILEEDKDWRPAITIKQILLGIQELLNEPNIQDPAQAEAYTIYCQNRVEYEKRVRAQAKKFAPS
H9c2 protect: myocardial damage modulation in H9c2 cells | H9c2 cardiomyocytes, H2O2 injury protection, ATPLite, 2 h | protection from H2O2 cell death, % at 20 µM | 360,000 compounds, 0.63% hits;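 active means compounds giving at least 50% protection of heart cells from peroxide-induced death in the single-dose screen, raw or plate-pattern-corrected value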;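 further: 0% = DMSO wells with peroxide and 100% = DMSO wells without peroxide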
* = called active by the depositor; / = no result shown. An excerpt weighted towards active compounds, which were near 3.9% of everything screened.

SMILES	NTR1 ag	ALR H2O2 inh	UBC9 SUMO inh	H9c2 protect
O=C(CSc1nc2ccccc2c(=O)[nH]1)N1CCCCCC1	0	-6	9	51*
O=C(c1cc(-c2cccc(Br)c2)nc2ccccc12)N1CCCC1	0	0	13	-1
COc1cc(-c2cc3nc(NCCOc4ccccc4)ccn3n2)cc(OC)c1OC	/	/	/	92*
CCN(CC)c1ccc(NC(=O)CNCc2ccccc2Cl)c(C)c1	0	99*	18	-2
Cc1cc(C)cc(Nc2ccc(C(=O)O)cc2N)c1	2	/	26	0
O=S(=O)(Nc1nc(-c2sccc2Cl)cs1)c1cc(Cl)ccc1Cl	4	98*	18	2
CC(=O)c1ccc(-c2ccc(C(=O)NC3CCCCCC3)o2)cc1	2	98*	13	-2
C/C(=N\NC(=O)c1cccc(N/N=C(\C)c2ccccc2)c1)c1ccccc1	/	87*	1	14
O=[N+]([O-])c1cc(C2Nc3cccc4cccc(c34)N2)ccc1Cl	4	5	59*	-3
CON(c1nc(Cl)nc(N(C)C)n1)S(=O)(=O)c1ccccc1Cl	0	0	10	1
COc1ccc(OC)c(CNC(=O)c2ccc(C)c(NC(=O)C3=C(C)OCCS3)c2)c1	0	-6	5	0
CCOC(=O)N1CCC(NC(=O)c2cc3c(-c4ccc(OC)c(OC)c4)nn(C)c3s2)CC1	0	-2	17	63*
CCN(CC)CCn1c(=S)[nH]c2ccc(Br)cc2c1=O	-2	97*	14	0
CCC1(C)Cc2c(sc3nnn(CC(=O)Nc4ccc(C)cc4)c(=O)c23)CO1 (stereo not given)	5	-3	-21	-10
COc1ccc(-c2noc(CCC(=O)NCCc3ccccc3)n2)cc1	-1	-1	16	-3
COc1ccc(/C=C2/SC(=S)N(CC(=O)O)C2=O)cc1OCc1ccc(Cl)cc1	1	88*	23	-2
O=C1OCC(CO)(CO)N=C1NNc1ccccc1[N+](=O)[O-]	0	99*	8	5
COc1ccccc1-c1cc(C(F)(F)F)nc(S(=O)(=O)CCCC(=O)N2CCCCC2C)n1 (stereo not given)	16	98*	-21	-32
Cc1ccccc1C(=O)Oc1cccc2c(O)cccc12	12	37	3	-7
c1ccc2c(c1)nc(NCCN1CCOCC1)c1nncn12	2	4	7	20
Cc1ccc(-n2c(-c3ccco3)nc3c(cnn3-c3ccc(C)cc3)c2=O)cc1	8	-13	19	-12
COCCN(C(=O)c1cc(CN2C(=O)c3ccccc3C2=O)ccc1OC)c1c(N)n(CC(C)C)c(=O)[nH]c1=O	/	/	/	-3
COc1ccccc1Nc1nc(-c2ccccc2)nc2ccccc12	8	11	3	-7
O=C(Nc1ccccc1N1CCN(C(=O)c2ccc(Cl)cc2)CC1)c1cccc(F)c1	3	-22	0	-2
CCCCCOCC1CC(C/C(C)=N/Nc2nc(-c3ccccc3)cs2)C(=O)O1 (stereo not given)	0	96*	7	-6
SMILES	NTR1 ag	ALR H2O2 inh	UBC9 SUMO inh	H9c2 protect
O=C(Nc1ccc(O)cc1)/C(=C\c1cccs1)NC(=O)c1ccccc1	-1	100*	13	-2
COCc1cc(=O)n2[nH]c(C)c(-c3ccc(Cl)cc3)c2n1	/	/	/	6
Cc1c(S(=O)(=O)N2CCCC(C)C2)c(=O)n(C)c(=O)n1C (stereo not given)	-1	1	/	4
c1ccc(-c2nc(-c3ccco3)n3ccccc23)cc1	0	94*	42	17
COc1ccc(N=C2SC(C(=O)O)CC(=O)N2Cc2ccc(OC)c(OC)c2)cc1 (stereo not given)	-1	5	-16	-1
CCCOC(c1ccccc1)(c1ccc(C(F)(F)F)cc1)C(Oc1nc(C)cc(C)n1)C(=O)O (stereo not given)	1	96*	4	-6
COC(=O)c1ccccc1NC(=O)CSc1nnnn1-c1ccc(C)cc1C	0	-1	5	-15
OC(CN(c1ccccc1)c1ccccc1)Cn1cnc2ccccc21 (stereo not given)	4	99*	9	-33
COCCNC(=O)C1(C)CCCN(C(=O)c2ccc(C(=O)OC)cc2)C1 (stereo not given)	/	/	/	6
O=C(C1CC1)N1CCN=C1SCc1ccccc1Cl	0	99*	0	0
O=C(/C=C/c1ccc2c(c1)OCO2)c1ccc(F)cc1	3	5	1	-4
CN(CCOc1ccccc1)CC(O)COc1ccccc1 (stereo not given)	1	-10	-8	4
COc1cccc2sc(NN)nc12	0	98*	7	0
COc1ccc(OC)c(NCc2nnc(-c3ccccc3)o2)c1	0	99*	-6	2
CN(C)c1ccc(/C=N/NC(=O)c2cccc(N3CCCC3=O)c2)cc1	0	87*	21	-13
Cc1nc2nc(CC(=O)O)[nH]n2c(=O)c1[N+](=O)[O-]	0	-1	10	-5
Cc1ccc(C)c(-c2nc3cc(N)ccc3o2)c1	3	99*	36	-3
CCOC(=O)c1sc(NS(=O)(=O)c2ccc(C)cc2)nc1C	0	49	12	-2
O=C(O)CCC(=O)Nc1ccc(N2CCCCCC2)cc1	0	99*	-16	-2
COc1cc(C=C2C(=O)c3ccccc3C2=O)cc(OC)c1OC	2	97*	-13	-2
CCCC(c1nnnn1CCOC)N(Cc1cc2cc(C)c(C)cc2[nH]c1=O)CC1CCCO1 (stereo not given)	1	99*	2	8
Cc1sc2nc(CSCC(=O)N(CCC#N)c3ccccc3F)[nH]c(=O)c2c1C	0	/	/	59*
CCn1c(C)nnc1SCC(=O)Nc1ccc(N2CCOCC2)cc1	1	88*	12	-6
Cc1ccc(NC(=O)CN2CCC(Cc3ccccc3)CC2)cc1S(=O)(=O)N(C)C	0	-6	-8	-9
CCN1/C(=C/C=C/c2sc3ccccc3[n+]2CC)Sc2ccccc21	-4	100*	/	-44
SMILES	NTR1 ag	ALR H2O2 inh	UBC9 SUMO inh	H9c2 protect
COc1ccc(CNC(=O)c2ccc(NC(=O)CC3SC(N4CCCC4)=NC3=O)cc2)cc1 (stereo not given)	-2	3	7	1
O=c1[nH]c(C2CCN(S(=O)(=O)c3ccc4c(c3)OCCO4)CC2)nc2c1nnn2Cc1c(F)cccc1Cl	8	/	3	-1
COc1ccc(Cl)cc1N1C(=O)/C(=C\c2sccc2C)N=C1SCC(=O)NC1CC1	4	81*	1	4
CC1=C(C(=O)Nc2cc(C(=O)N(C)Cc3ccccc3)ccc2C)SCCO1	0	-14	-4	0
CN(C)CCNC(=O)C(=O)NCC(c1ccc2c(c1)OCO2)N1CCN(c2ccc(F)cc2)CC1 (stereo not given)	0	99*	8	5
O=C(Nc1cccc(Cl)c1)c1nc[nH]c1C(=O)NCCCNC(=O)c1[nH]cnc1C(=O)Nc1cccc(Cl)c1	2	3	/	80*
Cc1cnc(NC(=O)CSc2nc3ccccc3c(=O)[nH]2)s1	-2	22	1	59*
Cc1[nH]oc(=O)c1N=Nc1c(Cl)cccc1Cl	2	92*	-2	-4
Cc1nc2ccccn2c1C(=O)N/N=C/c1ccc2c(c1)OCO2	-3	-3	-8	3
CC(C)(C)OC(=O)CN1C(=O)S/C(=C\c2ccc(-c3cccc(C(=O)O)c3)o2)C1=O	0	97*	9	/

Bioassay records as filed in PubChem BioAssay.
